Data: PubChem BioAssay (NCI)
The panel holds about 79,000 compounds, 15% with a hit somewhere; the sample as a whole holds those more often. Active and inactive are the calls of the source. Cut-off read from the data, not from the text of the source: active = growth inhibition above about 70%; inactive = the rest.

Tests used:
[1] = NCI Yeast Anticancer Drug Screen. Data for the rad52 strain (AID 147);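 note: 0% = growth of vehicle-treated control cultures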; conditions: S. cerevisiae rad52 mutant growth inhibition, hits give high values
Outline: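 Vehicle-treated cultures served as the reference for growth inhibition of compound-exposed yeast bearing a DNA repair mutation.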

[2] = NCI Yeast Anticancer Drug Screen. Data for the wt1 strain (AID 149);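 note: 0% = growth of vehicle-treated wt1 cultures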; conditions: S. cerevisiae wt1 strain (SPY 50644) growth inhibition, hits give high values
Outline: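 Yeast wt1 strain exposed to compounds; growth inhibition measured relative to vehicle-treated controls.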

[3] = NCI Yeast Anticancer Drug Screen. Data for the rad50EPP+ strain (AID 151);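 note: 0% = growth of vehicle-treated control cultures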; conditions: S. cerevisiae rad50 mutant strain, hits give high values
Outline: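 In this screen, rad50EPP+ yeast were exposed to compounds. Growth inhibition was scored against vehicle-treated controls.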

[4] = NCI Yeast Anticancer Drug Screen. Data for the mgt1 strain (AID 153); conditions: S. cerevisiae mgt1 mutant growth inhibition, hits give high values
Outline: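 mgt1 strain exposed; growth vs vehicle control recorded as inhibition.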

[5] = NCI Yeast Anticancer Drug Screen. Data for the rad50 strain (AID 155);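 note: 0% = growth of vehicle-only cultures of the same strain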; conditions: S. cerevisiae rad50 strain growth inhibition, hits give high values
Outline: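 Yeast carrying a defined DNA repair defect were exposed to test compounds, and growth was compared with vehicle-treated controls to give percent inhibition.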

[6] = NCI Yeast Anticancer Drug Screen. Data for the mec2-1 strain (AID 157); conditions: S. cerevisiae mec2-1 strain, hits give high values
Outline: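 Vehicle-treated cultures served as reference for growth inhibition of compound-exposed mec2-1 yeast.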

[7] = NCI Yeast Anticancer Drug Screen. Data for the rad14 strain (AID 159);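 note: 0% = growth of vehicle-treated control cultures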; conditions: S. cerevisiae rad14 strain growth inhibition, hits give high values
Outline: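 Yeast cells carrying a defined DNA-repair defect were exposed to compounds, and growth inhibition was calculated relative to vehicle-treated control cultures.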

[8] = NCI Yeast Anticancer Drug Screen. Data for the sgs1 mgt1 strain (AID 161);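 note: 0% = growth of cultures given vehicle only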; conditions: S. cerevisiae sgs1 mgt1 strain, hits give high values
Outline: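 Mutant yeast exposed to compound; growth scored against vehicle-only wells.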

[9] = NCI Yeast Anticancer Drug Screen. Data for the CLN2oe strain (AID 163);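 note: 0% = growth of vehicle-only control cultures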; conditions: S. cerevisiae CLN2oe strain, hits give high values
Outline: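 Inhibition relative to vehicle-treated yeast is reported. Cells: strain with genetic alteration in cell-cycle control, grown with compound.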

[10] = NCI Yeast Anticancer Drug Screen. Data for the cln2 rad14 strain (AID 165);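 note: 0% = growth equal to vehicle treated cultures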; conditions: S. cerevisiae cln2 rad14 strain, hits give high values
Outline: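 Each compound was tested on cln2 rad14 yeast. Inhibition of growth was calculated against vehicle-exposed controls.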

[11] = NCI Yeast Anticancer Drug Screen. Data for the bub3 strain (AID 167); conditions: S. cerevisiae bub3 mutant strain, hits give high values
Outline: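 Compounds were applied to a genetically altered yeast strain carrying a cell-cycle control defect. Growth inhibition was scored against vehicle-treated controls.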

[12] = NCI Yeast Anticancer Drug Screen. Data for the wt2 strain (AID 169);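 note: 0% = growth of vehicle-treated yeast cultures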; conditions: S. cerevisiae wt2 strain growth inhibition, hits give high values
Outline: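 Inhibition of yeast growth was determined after compound treatment, normalised to controls receiving only vehicle.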

[13] = NCI Yeast Anticancer Drug Screen. Data for the mlh1 strain (AID 171);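 note: 0% = growth of vehicle-treated control cultures of the same strain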; conditions: S. cerevisiae mlh1 strain growth inhibition, hits give high values
Outline: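 Vehicle-normalised growth inhibition of a repair- or checkpoint-altered yeast strain following compound treatment.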

[14] = NCI Yeast Anticancer Drug Screen. Data for the sgs1 strain (AID 173);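 note: 0% = growth of vehicle-only control cultures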; conditions: S. cerevisiae sgs1 mutant, hits give high values
Outline: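 Screen format: yeast with repair or checkpoint alterations, compound exposure, growth read relative to vehicle.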

[15] = NCI Yeast Anticancer Drug Screen. Data for the mlh1 rad18 strain (AID 175); conditions: S. cerevisiae mlh1 rad18 strain growth inhibition, hits give high values
Outline: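 Vehicle-treated cultures served as the reference for growth inhibition in a yeast strain carrying DNA damage repair alterations exposed to each compound.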

[16] = NCI Yeast Anticancer Drug Screen. Data for the rad18 strain (AID 177); conditions: S. cerevisiae rad18 mutant growth inhibition, hits give high values
Outline: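 Test articles were incubated with altered yeast defective in DNA damage repair. Results are given as inhibition of growth versus vehicle.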

[17] = at 5.0 µM (retest, dose inferred, filed as 0.5)
[18] = at 50.0 µM (retest, dose inferred, filed as 5.0)

Measured: growth inhibition

Nc1n[n+]([O-])c2ccc(Cl)cc2[n+]1[O-]
active: [1]; at 3.7 µM 80% | [1]; at 11.0 µM 91% | [1]; at 33.0 µM 94% | [1]; at 100.0 µM 96% | [2]; at 100.0 µM 84% | [3]; at 3.7 µM 77% | [3]; at 11.0 µM 88% | [3]; at 33.0 µM 91% | [3]; at 100.0 µM 94% | [4]; at 33.0 µM 80% | [4]; at 100.0 µM 95% | [5]; at 3.7 µM 79% | [5]; at 11.0 µM 88% | [5]; at 33.0 µM 92% | [5]; [18] 95% | [5]; at 50.0 µM 96.8% | [5]; at 100.0 µM 94% | [6]; at 33.0 µM 83% | [6]; [18] 91% | [6]; at 50.0 µM 78% | [6]; at 100.0 µM 93% | [7]; at 11.0 µM 71% | [7]; at 33.0 µM 89% | [7]; at 100.0 µM 96% | [8]; [18] 91% | [8]; at 50.0 µM 93.2% | [9]; at 33.0 µM 84% | [9]; at 100.0 µM 95% | [10]; [18] 93% | [10]; at 50.0 µM 76.7% | [11]; at 33.0 µM 81% | [11]; [18] 93% | [11]; at 50.0 µM 82.8% | [11]; at 100.0 µM 90% | [12]; at 33.0 µM 85% | [12]; at 100.0 µM 95% | [13]; at 11.0 µM 70% | [13]; at 33.0 µM 93% | [13]; at 100.0 µM 96% | [14]; at 11.0 µM 78% | [14]; at 33.0 µM 91% | [14]; at 100.0 µM 95% | [15]; [18] 97% | [15]; at 50.0 µM 94.7% | [16]; at 3.7 µM 87% | [16]; at 11.0 µM 93% | [16]; at 33.0 µM 95% | [16]; at 100.0 µM 95%
inactive: [1]; at 1.2 µM 49% | [2]; at 1.2 µM 8% | [2]; at 3.7 µM 13% | [2]; at 11.0 µM 31% | [2]; at 33.0 µM 62% | [3]; at 1.2 µM 53% | [4]; at 1.2 µM 1% | [4]; at 3.7 µM 27% | [4]; at 11.0 µM 36% | [5]; at 1.2 µM 60% | [5]; [17] 65% | [6]; at 1.2 µM 9% | [6]; at 3.7 µM 22% | [6]; [17] 15% | [6]; at 11.0 µM 57% | [7]; at 1.2 µM 12% | [7]; at 3.7 µM 32% | [8]; [17] 48% | [9]; at 1.2 µM 6% | [9]; at 3.7 µM 32% | [9]; at 11.0 µM 55% | [10]; [17] 19% | [11]; at 1.2 µM 0% | [11]; at 3.7 µM 15% | [11]; [17] 24% | [11]; at 11.0 µM 44% | [12]; at 1.2 µM 8% | [12]; at 3.7 µM 30% | [12]; at 11.0 µM 57% | [13]; at 1.2 µM 15% | [13]; at 3.7 µM 38% | [14]; at 1.2 µM 18% | [14]; at 3.7 µM 55% | [15]; [17] 50% | [16]; at 1.2 µM 66%

O=[N+]([O-])/C=C/c1cc(Cl)c(/C=C/[N+](=O)[O-])cc1Cl
active: [1]; at 11.0 µM 74% | [1]; at 33.0 µM 91% | [1]; at 100.0 µM 89% | [3]; at 100.0 µM 70% | [4]; at 33.0 µM 96% | [4]; at 100.0 µM 92% | [5]; at 11.0 µM 81% | [5]; at 33.0 µM 97% | [5]; at 50.0 µM 79.7% | [5]; at 100.0 µM 94% | [6]; at 33.0 µM 81% | [6]; at 50.0 µM 73.5% | [6]; at 100.0 µM 85% | [7]; at 11.0 µM 93% | [7]; at 33.0 µM 97% | [7]; at 100.0 µM 92% | [8]; [18] 73% | [8]; at 50.0 µM 74.8% | [9]; at 100.0 µM 73% | [11]; at 11.0 µM 84% | [11]; at 33.0 µM 92% | [11]; [18] 96% | [11]; at 50.0 µM 79.2% | [11]; at 100.0 µM 91% | [12]; at 33.0 µM 91% | [13]; at 33.0 µM 96% | [13]; at 100.0 µM 92% | [16]; at 11.0 µM 78% | [16]; at 33.0 µM 95% | [16]; at 100.0 µM 89%
inactive: [1]; at 1.2 µM 35% | [1]; at 3.7 µM 55% | [2]; at 1.2 µM 25% | [2]; at 3.7 µM 32% | [2]; at 11.0 µM 43% | [2]; at 33.0 µM 42% | [2]; at 100.0 µM 37% | [3]; at 1.2 µM 13% | [3]; at 3.7 µM 19% | [3]; at 11.0 µM 35% | [3]; at 33.0 µM 66% | [4]; at 1.2 µM 36% | [4]; at 3.7 µM 48% | [4]; at 11.0 µM 68% | [5]; at 1.2 µM 33% | [5]; at 3.7 µM 55% | [5]; [17] 3% | [5]; [18] 53% | [6]; at 1.2 µM 39% | [6]; at 3.7 µM 59% | [6]; [17] 18% | [6]; at 11.0 µM 65% | [6]; [18] 56% | [7]; at 1.2 µM 25% | [7]; at 3.7 µM 68% | [8]; [17] 23% | [9]; at 1.2 µM 22% | [9]; at 3.7 µM 32% | [9]; at 11.0 µM 49% | [9]; at 33.0 µM 69% | [10]; [17] 22% | [10]; [18] 60% | [10]; at 50.0 µM 62.1% | [11]; at 1.2 µM 28% | [11]; at 3.7 µM 37% | [11]; [17] 43% | [12]; at 1.2 µM 8% | [12]; at 3.7 µM 34% | [12]; at 11.0 µM 68% | [12]; at 100.0 µM 69% | [13]; at 1.2 µM 36% | [13]; at 3.7 µM 48% | [13]; at 11.0 µM 68% | [14]; at 1.2 µM 22% | [14]; at 3.7 µM 16% | [14]; at 11.0 µM 14% | [14]; at 33.0 µM 52% | [14]; at 100.0 µM 32% | [16]; at 1.2 µM 19% | [16]; at 3.7 µM 51%
